Only some compounds are listed: those with a hit (about 2.2% of all), similar ones and a draw of the others.
BaF3 tox: parental Ba/F3 viability inhibition as JAK2V617F counter-screen. CellTiter-Glo ATP luminescence. inhibition, % at 5.6 µM. 220,000 tested, 1.1% active;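 active = inhibition above a per-campaign cutoff, the mean inhibition of all tested compounds plus 3 SD, cut at about 27% in these data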;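 also: 0% = DMSO wells and 100% = JAK Inhibitor I control wells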
IEC-6 cytotox: counter-screen for KLF5 inhibitors: cytotoxicity in IEC-6 cells; IEC-6 cytotoxicity, luminescence viability; inhibition, % at 5 µM; 290,000 tested, 0.78% active; AID 1825; in the data active = inhibition above about 22%;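 also: 0% = plate median of test compound wells and 100% = cytotoxic reference compound wells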
APP transl inh: APP translation inhibition. SH-SY5Y APP 5'UTR-luciferase reporter, luminescence. inhibition, % at 2 µM. 190,000 tested, 0.82% active;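 active = inhibition above a set limit, derived from the sample mean plus 3 SD, cut at about 45% in these data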
KLF5 inhibitor: kruppel-like factor 5 inhibition; inhibition, % at 5 µM; 290,000 tested, 0.23% active; DLD-1 KLF5 promoter-luciferase reporter, luminescence; AID 1700;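 active = inhibition above a per-plate limit of that plate's mean compound inhibition plus 3 SD, cut at about 60% in these data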;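 also: 0% = DMSO wells and 100% = LY294002 at 200 µM; higher means less KLF5 promoter-driven luciferase light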
aSyn UTR inh: MLPCN primary screen, SNCA 5' untranslated region; alpha-synuclein 5'UTR reporter, inhibitor activity; inhibition, % (tested at 7.5 µM); 300,000 tested, 0.82% active; AID 1813; in the data active = inhibition above about 60%;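 also: H4 neuroglioblastoma cells stably carrying SNCA 5'UTR luciferase fusion; 0% = DMSO wells and 100% = positive control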
Ba/F3 V617F tox: reduce viability of Ba/F3 cells dependent on JAK2V617F | Ba/F3 EpoR-JAK2V617F viability, ATP luminescence | inhibition, % at 5.6 µM | 220,000 tested, 1.1% active;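 active = inhibition above the campaign mean plus 3 SD over all tested compounds, cut at about 24% in these data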;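 also: cytokine-independent growth of Ba/F3 cells driven by EpoR plus mutant JAK2; 0% = DMSO-treated cells and 100% = JAK inhibitor I control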
BaF3 parental 2: parental Ba/F3 viability inhibition for JAK2V617F counter-screen. shares compounds with Ba/F3 V617F tox. CellTiter-Glo luminescence; cells kept alive by added IL-3. inhibition, % at 5.6 µM. 580 tested, 31% active;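 active = cell growth inhibition above the hit limit set in the earlier mutant JAK2 cell screen, cut at about 27% in these data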;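 also: plate controls were DMSO-treated cells for no effect and JAK Inhibitor I control wells for full effect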
JAK2V617F confrm: Ba/F3 EpoR-JAK2V617F viability loss, confirmation | shares compounds with Ba/F3 V617F tox | CellTiter-Glo luminescence | inhibition, % at 5.6 µM | 580 tested, 66% active | AID 1521;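 active = mean inhibition above the hit cutoff derived in the earlier primary screen, cut at about 25% in these data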;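 also: 0% = DMSO-treated cells and 100% = JAK inhibitor I control wells; higher means lower luminescence from reduced cell ATP and viability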
Active calls of the source: *; nt = no result shown.

SMILES	BaF3 tox	IEC-6 cytotox	APP transl inh	KLF5 inhibitor	aSyn UTR inh	Ba/F3 V617F tox	BaF3 parental 2	JAK2V617F confrm
O=C(Nc1ccc(N2CCCC2)cc1)c1ccc(Cl)cc1Cl	nt	0.5	nt	-60.3	-88.4	nt	nt	nt
Cc1nc2cc(NC(=O)c3ccc(Cl)cc3)ccc2n1C	nt	-2.0	nt	-82.0	-35.1	nt	nt	nt
O=C(O)CC(NC(=O)Nc1ccccc1)c1ccc(OC2CCCC2)cc1 (configuration not stated)	4.1	3.2	2.0	-4.2	-8.0	32.7*	-4.3	-5.7
COc1ccccc1CNc1ncc(-c2ccc(F)cc2)n1C	nt	3.6	nt	-11.1	-16.6	nt	nt	nt
CC(=O)c1ccc2cccc3c2c1N=CN3C	10.8	-8.4	1.0	9.4	6.2	50.0*	-3.3	7.6
CCOc1ccc(C(=O)NC2CCN(S(=O)(=O)c3ccccc3)CC2)cc1	nt	-10.8	nt	-19.2	1.9	nt	nt	nt
Cc1ccc(-c2nn(-c3ccccc3)cc2CO)cc1	nt	3.1	nt	-54.9	-103.6	nt	nt	nt
COc1ccccc1NC(=O)C1C2CCCCC21 (configuration not stated)	1.6	-3.4	2.2	-35.4	-11.3	93.9*	-7.9	-7.6
Nc1c(C(=O)OCC2CCCO2)c2nc3ccccc3nc2n1-c1ccc2c(c1)OCCO2 (configuration not stated)	2.4	-7.7	-6.8	-4.4	20.8	95.8*	-5.2	-9.7
COC(=O)CCN(C(=O)C1C2CC3CC(C2)CC1C3)c1ccccn1 (configuration not stated)	7.1	-1.9	10.5	-43.3	-9.7	49.4*	-5.0	-6.5
CN(CC(=O)N1CCc2ccccc2C1)c1ccccc1	nt	0.1	nt	-36.9	-2.2	nt	nt	nt
CC(=O)Nc1ccc(OCc2nnc(-c3ccccc3)o2)cc1	nt	-1.1	nt	-29.1	-30.2	nt	nt	nt
O=C(N/N=C/c1ccccc1O)C1CC(=O)N(c2ccc(Cl)cc2)C1 (configuration not stated)	nt	12.6	nt	59.1	83.3*	nt	nt	nt
Cc1noc(NC(=O)c2ccc(Cl)c(Cl)c2)c1Cl	3.6	5.5	-0.9	-36.2	-35.3	28.7*	-1.6	46.9*
COc1ccc(CCNC(=O)C(NS(=O)(=O)c2ccc3c(c2)CCN3C(C)=O)C(C)C)cc1OC (configuration not stated)	10.7	-2.7	12.1	-27.3	22.0	65.4*	-4.4	-1.8
Cc1ccc(/C=C2\SC(=S)N(CCCC(=O)Nc3cccnc3)C2=O)cc1	nt	-3.1	nt	57.0	79.1*	nt	nt	nt
Cc1ccc(C)c(S(=O)(=O)Nc2ccc3scnc3c2)c1	19.8	17.4	5.1	16.4	-61.1	35.2*	16.1	32.6*
Cc1ccc2c(CC(=O)NCc3ccco3)coc2c1C	14.4	14.9	13.8	-5.5	-95.1	34.6*	24.5	21.0
Cc1ccc(C(C)C)c(OCc2ccc(C(=O)N/N=C/c3ccc(C(=O)O)cc3)cc2)c1	2.5	7.4	nt	-27.7	37.3	0.4	nt	nt
C/C(=N/NC(=O)c1ccncc1)c1ccccc1	nt	-5.3	nt	-19.4	-25.2	nt	nt	nt
Cc1nnc(NC(=O)CSc2nc3ccccc3o2)s1	2.5	-0.7	-9.9	9.5	-6.1	2.9	nt	nt
CN(C1CCCC1)C1CCN(C(=S)Nc2cc(F)cc(F)c2)CC1	20.0	5.7	6.9	-15.9	-9.9	30.6*	3.5	31.9*
COc1ccccc1Nc1nc(-c2c(C)nc3ncccn23)cs1	4.1	9.5	3.2	-20.5	-15.2	55.4*	33.4*	59.0*
CCC(C)[C@@H](NC(=O)OC(C)(C)C)c1nnc(S(=O)(=O)Cc2cccc(C)c2)o1 (some centres not stated)	13.7	6.7	20.8	-1.6	31.3	25.9*	11.5	65.8*
CCOC(=O)N1CCN(C(=O)c2ccc(NC(=O)c3ccc(C)cc3)cc2)CC1	13.9	4.6	10.4	-45.7	-20.3	24.4*	2.9	32.5*
C=CCOC(=O)C1=C(C)NC(SCC)=C(C#N)C1c1ccc(Cl)cc1 (configuration not stated)	-5.9	14.2	-10.2	6.3	67.0*	41.3*	8.5	29.3*
CCOC(=O)C1(Cc2ccccc2C(F)(F)F)CCN(C2CCN(C(C)C)CC2)CC1	15.9	17.2	9.0	-4.9	nt	73.2*	13.6	42.3*
COc1ccc(CCNC(=O)c2ccc3c(c2)OCCO3)cc1	1.2	-4.1	-29.2	-116.7	-135.3	-5.0	nt	nt
NC(=S)NN=C(Cc1ccccc1)Cc1ccccc1	21.2	-1.9	-6.6	-12.0	-25.6	44.7*	49.8*	60.3*
